Results taken from the supplement of paper PMC10849652.
Targets with a hit are over-represented here; the source holds about 8,800 in all. About 0.5% of all pairs of compound and target were hits.

Assays:
Experiment in all cases: log2 fold change, soluble protein after heating vs DMSO (PISA); higher = thermal stabilisation; K562 lysate, 10 uM; active = over 0.2 and 3.5 SD of the protein, either way, in both replicates (recomputed)
nilotinib = compound: Cc1cn(-c2cc(NC(=O)c3ccc(C)c(Nc4nccc(-c5cccnc5)n4)c3)cc(C(F)(F)F)c2)cn1 [nilotinib]
Summary of the method: (§1)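 K562 pellets were dounce-homogenised in PBS pH 7.4 containing 1 mM MgCl2, and the crude extract, at 1 mg/mL protein, was exposed to 10 μM compound for 30 min. Aliquots were heated for 3 min across 48°C-58°C, pooled, brought to 0.5% NP-40 at 4°C and spun at 21,000xg for 90 min, with the supernatant taken as soluble protein. TMTpro 16plex LC-MS/MS with equalised channel sums quantified that protein. Values are log-two fold changes in thermal stability relative to solvent controls, taken from duplicates.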

[1] = compound: Cc1nc(Nc2n[nH]c3c2CN(C(=O)N[C@H](CN(C)C)c2ccccc2)C3(C)C)c2sccc2n1
Summary of the method: as §1

dasatinib = compound: Cc1nc(Nc2ncc(C(=O)Nc3c(C)cccc3Cl)s2)cc(N2CCN(CCO)CC2)n1 [dasatinib]
Summary of the method: as §1

[2] = compound: Cc1ncc(-c2ccnc(Nc3ccc(S(C)(=O)=O)cc3)n2)n1C(C)C
Summary of the method: as §1

[3] = compound: Cn1cc(-c2ccc3c(c2)CCN3C(=O)Cc2cccc(C(F)(F)F)c2)c2c(N)ncnc21
Summary of the method: as §1

quisinostat = compound: Cn1cc(CNCC2CCN(c3ncc(C(=O)NO)cn3)CC2)c2ccccc21 [quisinostat]
Summary of the method: as §1

tipifarnib = compound: Cn1cncc1[C@@](N)(c1ccc(Cl)cc1)c1ccc2c(c1)c(-c1cccc(Cl)c1)cc(=O)n2C [tipifarnib]
Summary of the method: as §1

[4] = compound: NC(=O)Nc1cc(-c2cccc(F)c2)sc1C(=O)N[C@H]1CCCNC1
Summary of the method: as §1

[5] = compound: NC(=O)c1cnc(N[C@@H]2CCCC[C@@H]2N)nc1Nc1cccc(-n2nccn2)c1
Summary of the method: as §1

[6] = compound: NC1(c2ccc(-c3nc4ccn5c(=O)[nH]nc5c4cc3-c3ccccc3)cc2)CCC1
Summary of the method: as §1

[7] = compound: NCC(=O)Nc1ccc(-n2nc(C(F)(F)F)cc2-c2ccc3c(ccc4ccccc43)c2)cc1
Summary of the method: as §1

vorinostat = compound: O=C(CCCCCCC(=O)Nc1ccccc1)NO [vorinostat]
Summary of the method: as §1

silmitasertib = compound: O=C(O)c1ccc2c(c1)nc(Nc1cccc(Cl)c1)c1ccncc12 [silmitasertib]
Summary of the method: as §1

[8] = compound: O=C1NC(=O)C(c2cnc3ccccn23)=C1c1cn2c3c(cc(F)cc13)CN(C(=O)N1CCCCC1)CC2
Summary of the method: as §1

entospletinib = compound: c1cn2cc(-c3ccc4cn[nH]c4c3)nc(Nc3ccc(N4CCOCC4)cc3)c2n1 [entospletinib]
Summary of the method: as §1

Measured: log2 fold change

RHAG (UniProt Q02094)
inactive: nilotinib 0.041 | [1] -0.013 | dasatinib -0.029 | [2] -0.016 | [3] -0.06 | quisinostat -0.142 | tipifarnib 0.011 | [4] 0.011 | [5] -0.024 | [6] -0.002 | [7] 0.031 | vorinostat -0.026 | silmitasertib 0.153 | [8] 0.015 | entospletinib -0.03

SCML2 (UniProt Q9UQR0)
Chain of UniProt Q9UQR0 (Q9UQR0 whole entry, looked up): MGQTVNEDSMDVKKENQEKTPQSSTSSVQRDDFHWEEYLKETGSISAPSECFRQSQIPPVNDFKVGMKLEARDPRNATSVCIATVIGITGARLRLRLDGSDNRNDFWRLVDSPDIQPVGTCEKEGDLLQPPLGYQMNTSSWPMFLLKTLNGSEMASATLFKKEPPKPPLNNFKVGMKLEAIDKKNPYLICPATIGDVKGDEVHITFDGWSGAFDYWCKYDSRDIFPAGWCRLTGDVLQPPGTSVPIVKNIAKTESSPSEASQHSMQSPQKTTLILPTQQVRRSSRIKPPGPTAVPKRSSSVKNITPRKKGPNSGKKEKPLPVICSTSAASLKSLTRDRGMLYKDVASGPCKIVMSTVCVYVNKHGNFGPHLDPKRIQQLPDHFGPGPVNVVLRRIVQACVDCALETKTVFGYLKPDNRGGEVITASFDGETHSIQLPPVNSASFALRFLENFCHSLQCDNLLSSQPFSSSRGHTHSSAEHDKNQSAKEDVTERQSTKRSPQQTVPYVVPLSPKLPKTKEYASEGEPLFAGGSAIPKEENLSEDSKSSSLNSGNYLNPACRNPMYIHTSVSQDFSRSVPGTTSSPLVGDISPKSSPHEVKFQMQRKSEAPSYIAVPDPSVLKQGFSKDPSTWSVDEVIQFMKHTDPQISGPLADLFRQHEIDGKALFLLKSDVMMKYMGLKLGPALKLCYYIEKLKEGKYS
active: vorinostat -0.243
inactive: nilotinib 0.042 | [1] 0.004 | dasatinib -0.014 | [2] -0.06 | [3] 0.027 | quisinostat 0.007 | tipifarnib 0.065 | [4] 0.048 | [5] 0.012 | [6] -0.022 | [7] -0.099 | silmitasertib 0.039 | [8] 0.037 | entospletinib 0.007

RNF40 (UniProt O75150)
Chain of UniProt O75150 (O75150 whole entry, looked up): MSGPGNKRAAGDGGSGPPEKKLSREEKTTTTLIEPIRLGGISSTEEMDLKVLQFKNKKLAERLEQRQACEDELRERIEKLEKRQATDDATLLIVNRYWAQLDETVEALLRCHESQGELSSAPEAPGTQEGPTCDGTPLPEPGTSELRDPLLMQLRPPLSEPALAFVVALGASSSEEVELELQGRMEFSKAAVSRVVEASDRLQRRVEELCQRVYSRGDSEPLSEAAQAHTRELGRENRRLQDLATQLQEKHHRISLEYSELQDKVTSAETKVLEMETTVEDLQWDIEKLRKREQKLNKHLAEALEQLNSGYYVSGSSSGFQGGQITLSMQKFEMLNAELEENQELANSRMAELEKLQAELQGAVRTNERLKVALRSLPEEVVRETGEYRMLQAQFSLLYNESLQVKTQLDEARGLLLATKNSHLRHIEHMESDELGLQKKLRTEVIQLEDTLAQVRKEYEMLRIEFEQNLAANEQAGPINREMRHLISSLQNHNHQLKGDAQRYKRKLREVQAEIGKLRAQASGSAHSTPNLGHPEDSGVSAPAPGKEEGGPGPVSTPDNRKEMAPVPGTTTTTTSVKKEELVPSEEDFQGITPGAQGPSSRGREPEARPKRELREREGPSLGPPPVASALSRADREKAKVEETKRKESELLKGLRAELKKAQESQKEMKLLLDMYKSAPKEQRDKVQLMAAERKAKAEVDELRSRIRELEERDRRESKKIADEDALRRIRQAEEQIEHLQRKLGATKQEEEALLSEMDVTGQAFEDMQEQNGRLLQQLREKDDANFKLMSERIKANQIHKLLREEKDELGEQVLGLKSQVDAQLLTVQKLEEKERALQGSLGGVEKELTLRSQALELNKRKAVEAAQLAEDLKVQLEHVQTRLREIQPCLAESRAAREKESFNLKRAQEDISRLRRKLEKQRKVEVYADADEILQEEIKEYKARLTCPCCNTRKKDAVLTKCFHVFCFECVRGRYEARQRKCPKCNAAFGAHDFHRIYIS
inactive: nilotinib -0.022 | [1] 0.009 | dasatinib -0.012 | [2] 0.003 | [3] 0.031 | quisinostat -0.029 | tipifarnib 0.003 | [4] 0.031 | [5] 0.009 | [6] -0.012 | [7] 0.015 | silmitasertib 0.032 | [8] -0.007 | entospletinib -0.022
active: vorinostat -0.237

SATB2 (UniProt Q9UPW6)
active: vorinostat -0.347
inactive: nilotinib -0.08 | [1] -0.02 | dasatinib 0.041 | [2] -0.005 | [3] 0.013 | quisinostat -0.06 | tipifarnib 0.009 | [4] 0.018 | [5] 0.031 | [6] 0 | [7] 0 | silmitasertib 0.051 | [8] -0.024 | entospletinib 0.036

QSER1, A0A3B3IRW6
active: vorinostat -0.236
inactive: nilotinib -0.028 | [1] 0.056 | dasatinib 0.018 | [2] 0.042 | [3] 0.052 | quisinostat -0.117 | tipifarnib -0.048 | [4] 0.064 | [5] -0.027 | [6] -0.048 | [7] -0.013 | silmitasertib 0.038 | [8] 0.033 | entospletinib 0.002

RALA (UniProt P11233)
Chain of UniProt P11233 (P11233 whole entry, looked up): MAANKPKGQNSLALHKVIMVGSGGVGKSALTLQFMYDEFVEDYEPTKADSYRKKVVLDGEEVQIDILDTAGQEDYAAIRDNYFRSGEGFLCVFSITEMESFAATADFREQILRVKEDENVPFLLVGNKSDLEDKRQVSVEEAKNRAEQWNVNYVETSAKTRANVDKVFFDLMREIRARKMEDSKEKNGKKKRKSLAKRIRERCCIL
inactive: nilotinib -0.04 | [1] -0.001 | dasatinib 0.017 | [2] -0.04 | [3] -0.018 | quisinostat 0.004 | tipifarnib -0.041 | [4] 0.033 | [5] 0.038 | [6] -0.003 | [7] 0.031 | vorinostat 0.129 | silmitasertib -0.062 | [8] 0 | entospletinib -0.006

QRSL1 (UniProt Q9H0R6)
Chain of UniProt Q9H0R6 (Q9H0R6 whole entry, looked up): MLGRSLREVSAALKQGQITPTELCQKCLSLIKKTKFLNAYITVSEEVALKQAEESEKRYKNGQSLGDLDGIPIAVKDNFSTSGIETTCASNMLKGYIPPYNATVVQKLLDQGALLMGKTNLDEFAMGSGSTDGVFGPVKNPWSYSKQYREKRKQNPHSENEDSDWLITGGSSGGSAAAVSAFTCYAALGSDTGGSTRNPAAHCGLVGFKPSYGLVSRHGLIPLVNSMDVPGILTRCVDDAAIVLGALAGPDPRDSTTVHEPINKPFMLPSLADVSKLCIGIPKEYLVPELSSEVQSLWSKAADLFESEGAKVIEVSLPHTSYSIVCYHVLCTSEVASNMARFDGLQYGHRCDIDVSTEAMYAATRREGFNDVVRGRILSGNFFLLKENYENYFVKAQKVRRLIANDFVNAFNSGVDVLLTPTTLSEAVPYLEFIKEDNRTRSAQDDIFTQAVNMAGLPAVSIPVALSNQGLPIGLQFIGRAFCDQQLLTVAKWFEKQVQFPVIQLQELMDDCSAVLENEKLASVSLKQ
inactive: nilotinib -0.022 | [1] 0.031 | dasatinib -0.018 | [2] 0.069 | [3] 0.07 | quisinostat -0.054 | tipifarnib -0.002 | [4] 0.034 | [5] -0.02 | [6] -0.031 | [7] 0.066 | silmitasertib 0.051 | [8] 0.028 | entospletinib 0.019
active: vorinostat -0.308

RPL36AL (UniProt Q969Q0)
active: quisinostat 0.329
inactive: nilotinib 0.034 | [1] 0.038 | dasatinib 0.094 | [2] 0.055 | [3] 0.04 | tipifarnib 0.058 | [4] 0.01 | [5] -0.026 | [6] -0.009 | [7] -0.056 | vorinostat 0.124 | silmitasertib 0.011 | [8] 0.131 | entospletinib -0.001

RPL31 (UniProt P62899)
inactive: nilotinib 0.007 | [1] -0.034 | dasatinib 0.046 | [2] -0.036 | [3] -0.038 | quisinostat 0.043 | tipifarnib 0.021 | [4] -0.004 | [5] -0.018 | [6] 0.005 | [7] 0.003 | vorinostat 0.126 | silmitasertib 0.007 | [8] 0.06 | entospletinib 0.021

RPL37A (UniProt P61513)
inactive: nilotinib 0.041 | [1] 0.011 | dasatinib 0.095 | [2] 0.067 | [3] 0.032 | quisinostat 0.139 | tipifarnib 0.008 | [4] -0.028 | [5] -0.013 | [6] -0.021 | [7] 0.028 | vorinostat 0.08 | silmitasertib -0.021 | [8] 0.093 | entospletinib -0.005

RSU1 (UniProt Q15404)
Chain of UniProt Q15404 (Q15404 whole entry, looked up): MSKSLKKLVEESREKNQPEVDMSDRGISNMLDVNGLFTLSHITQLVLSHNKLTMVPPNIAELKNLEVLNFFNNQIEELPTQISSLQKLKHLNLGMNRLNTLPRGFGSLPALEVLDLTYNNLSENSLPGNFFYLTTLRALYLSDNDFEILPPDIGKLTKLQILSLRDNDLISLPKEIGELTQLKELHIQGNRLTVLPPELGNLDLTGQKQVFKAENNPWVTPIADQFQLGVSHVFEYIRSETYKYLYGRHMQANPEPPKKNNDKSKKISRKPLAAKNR
inactive: nilotinib 0.011 | [1] -0.011 | dasatinib 0.007 | [2] -0.028 | [3] 0.001 | quisinostat 0.112 | tipifarnib 0.016 | [4] -0.002 | [5] 0.007 | [6] 0.002 | [7] 0.018 | vorinostat 0.15 | silmitasertib 0 | [8] 0.034 | entospletinib 0.003

RFC5 (UniProt P40937)
Chain of UniProt P40937 (P40937 whole entry, looked up): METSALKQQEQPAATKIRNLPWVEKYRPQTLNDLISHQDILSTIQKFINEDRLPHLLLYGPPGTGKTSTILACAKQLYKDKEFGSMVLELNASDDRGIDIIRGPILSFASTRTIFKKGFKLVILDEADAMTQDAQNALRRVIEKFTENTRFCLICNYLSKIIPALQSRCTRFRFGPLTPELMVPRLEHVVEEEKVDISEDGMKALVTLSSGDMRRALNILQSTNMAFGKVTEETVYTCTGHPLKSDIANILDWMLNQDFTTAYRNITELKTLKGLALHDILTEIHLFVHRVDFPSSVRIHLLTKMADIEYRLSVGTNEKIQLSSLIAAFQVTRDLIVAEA
active: vorinostat -0.492
inactive: nilotinib 0.005 | [1] 0.001 | dasatinib -0.06 | [2] -0.005 | [3] 0.025 | quisinostat -0.078 | tipifarnib -0.023 | [4] 0.074 | [5] 0.025 | [6] -0.02 | [7] 0.019 | silmitasertib 0.031 | [8] 0.019 | entospletinib 0.014

RBM8A (UniProt Q9Y5S9)
inactive: nilotinib -0.005 | [1] 0.025 | dasatinib 0.023 | [2] 0.004 | [3] 0.067 | quisinostat 0.187 | tipifarnib 0.051 | [4] -0.016 | [5] 0 | [6] 0.108 | [7] -0.113 | vorinostat 0.103 | silmitasertib 0.042 | [8] -0.046 | entospletinib -0.019

RALGAPA1 isoform 6 (UniProt Q6GYQ0)
inactive: nilotinib -0.05 | [1] -0.044 | dasatinib -0.018 | [2] -0.066 | [3] 0.071 | quisinostat -0.15 | tipifarnib 0.019 | [4] 0.039 | [5] 0.052 | [6] -0.08 | [7] 0.047 | vorinostat 0.034 | silmitasertib -0.054 | [8] -0.027 | entospletinib -0.022

RPS9 (UniProt P46781)
inactive: nilotinib 0.001 | [1] -0.023 | dasatinib 0.067 | [2] -0.039 | [3] 0.023 | quisinostat 0.141 | tipifarnib 0.022 | [4] -0.037 | [5] -0.015 | [6] 0.039 | [7] -0.03 | vorinostat 0.125 | silmitasertib 0.042 | [8] 0.002 | entospletinib 0.004

RPTOR (UniProt Q8N122)
Chain of UniProt Q8N122 (Q8N122 whole entry, looked up): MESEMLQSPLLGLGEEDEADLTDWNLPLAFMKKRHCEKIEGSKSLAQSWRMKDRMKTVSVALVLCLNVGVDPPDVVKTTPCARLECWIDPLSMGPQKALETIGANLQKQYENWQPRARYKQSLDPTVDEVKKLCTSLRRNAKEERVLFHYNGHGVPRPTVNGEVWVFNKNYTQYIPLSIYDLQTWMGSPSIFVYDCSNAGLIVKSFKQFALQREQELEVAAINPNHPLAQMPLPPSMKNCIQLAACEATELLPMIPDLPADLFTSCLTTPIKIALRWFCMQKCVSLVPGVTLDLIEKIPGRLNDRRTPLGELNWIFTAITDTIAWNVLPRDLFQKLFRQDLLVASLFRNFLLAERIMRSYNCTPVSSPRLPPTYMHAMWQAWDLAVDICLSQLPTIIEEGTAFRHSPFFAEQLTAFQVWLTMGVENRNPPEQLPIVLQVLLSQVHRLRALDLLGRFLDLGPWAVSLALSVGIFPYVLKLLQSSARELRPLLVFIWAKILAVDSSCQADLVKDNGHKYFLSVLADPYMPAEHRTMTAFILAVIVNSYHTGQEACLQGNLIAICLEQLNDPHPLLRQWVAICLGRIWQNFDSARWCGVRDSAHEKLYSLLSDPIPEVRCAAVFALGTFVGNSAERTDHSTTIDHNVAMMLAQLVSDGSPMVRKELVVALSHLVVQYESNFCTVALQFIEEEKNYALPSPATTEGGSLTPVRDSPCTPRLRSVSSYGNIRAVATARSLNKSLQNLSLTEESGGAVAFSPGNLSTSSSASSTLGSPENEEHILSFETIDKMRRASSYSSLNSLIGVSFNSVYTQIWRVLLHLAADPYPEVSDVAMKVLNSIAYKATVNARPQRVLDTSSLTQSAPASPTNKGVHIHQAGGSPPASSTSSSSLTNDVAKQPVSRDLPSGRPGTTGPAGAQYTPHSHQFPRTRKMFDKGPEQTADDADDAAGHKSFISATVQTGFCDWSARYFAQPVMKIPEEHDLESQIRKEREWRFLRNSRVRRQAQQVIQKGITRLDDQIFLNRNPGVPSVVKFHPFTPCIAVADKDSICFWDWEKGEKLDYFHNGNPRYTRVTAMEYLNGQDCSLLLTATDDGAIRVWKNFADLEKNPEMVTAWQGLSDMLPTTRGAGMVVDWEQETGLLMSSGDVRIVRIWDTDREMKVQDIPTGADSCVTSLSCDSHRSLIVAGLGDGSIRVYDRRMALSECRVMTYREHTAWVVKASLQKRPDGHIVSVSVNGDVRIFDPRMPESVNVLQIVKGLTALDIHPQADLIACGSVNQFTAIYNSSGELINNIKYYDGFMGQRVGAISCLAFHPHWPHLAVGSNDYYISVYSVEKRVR
inactive: nilotinib -0.005 | [1] -0.035 | dasatinib -0.041 | [2] -0.016 | [3] 0.011 | quisinostat -0.057 | tipifarnib 0.014 | [4] 0.047 | [5] 0.006 | [6] -0.041 | [7] 0.002 | silmitasertib 0.048 | [8] 0.012 | entospletinib -0.01
active: vorinostat -0.337

RAB6D (UniProt Q53S08)
inactive: nilotinib -0.028 | [1] -0.019 | dasatinib -0.004 | [2] 0.111 | [3] -0.008 | quisinostat -0.056 | tipifarnib -0.162 | [4] -0.006 | [5] -0.013 | [6] -0.064 | [7] -0.012 | vorinostat 0.151 | silmitasertib -0.02 | [8] -0.011 | entospletinib -0.01

RASA2 (UniProt Q15283)
active: vorinostat -0.275
inactive: nilotinib -0.049 | [1] -0.037 | dasatinib -0.015 | [2] 0.063 | [3] 0 | quisinostat -0.071 | tipifarnib 0.018 | [4] -0.011 | [5] 0.042 | [6] -0.031 | [7] -0.007 | silmitasertib 0.021 | [8] -0.006 | entospletinib 0.023

REEP5 (UniProt Q00765)
Chain of UniProt Q00765 (Q00765 whole entry, looked up): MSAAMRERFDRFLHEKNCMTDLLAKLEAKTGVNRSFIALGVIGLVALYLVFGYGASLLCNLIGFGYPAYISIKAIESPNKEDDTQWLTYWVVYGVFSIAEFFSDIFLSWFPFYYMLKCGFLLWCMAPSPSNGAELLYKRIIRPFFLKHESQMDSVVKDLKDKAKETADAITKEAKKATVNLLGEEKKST
inactive: nilotinib 0.107 | [1] -0.011 | dasatinib 0.056 | [2] 0.003 | [3] -0.012 | quisinostat 0.005 | tipifarnib 0.026 | [4] -0.024 | [5] 0 | [6] -0.023 | [7] -0.034 | vorinostat 0.001 | silmitasertib -0.025 | [8] 0.02 | entospletinib 0.015

R3HCC1 (UniProt Q9Y3T6)
Chain of UniProt Q9Y3T6 (Q9Y3T6 whole entry, looked up, one chain of several): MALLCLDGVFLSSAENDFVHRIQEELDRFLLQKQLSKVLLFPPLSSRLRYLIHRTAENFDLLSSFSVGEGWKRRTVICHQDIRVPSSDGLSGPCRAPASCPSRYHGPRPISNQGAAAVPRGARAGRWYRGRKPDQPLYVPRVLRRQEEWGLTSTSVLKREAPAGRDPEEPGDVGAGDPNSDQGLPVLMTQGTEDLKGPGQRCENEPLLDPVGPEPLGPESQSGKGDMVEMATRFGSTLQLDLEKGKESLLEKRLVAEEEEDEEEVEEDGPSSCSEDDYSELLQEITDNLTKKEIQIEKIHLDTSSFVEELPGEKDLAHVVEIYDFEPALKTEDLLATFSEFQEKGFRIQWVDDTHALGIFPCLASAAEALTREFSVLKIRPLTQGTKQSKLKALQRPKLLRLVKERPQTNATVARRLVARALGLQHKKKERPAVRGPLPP
active: vorinostat -0.259
inactive: nilotinib -0.023 | [1] 0.012 | dasatinib 0.043 | [2] 0.011 | [3] -0.049 | quisinostat -0.014 | tipifarnib -0.058 | [4] -0.036 | [5] 0.003 | [6] 0.038 | [7] 0.045 | silmitasertib -0.036 | [8] -0.002 | entospletinib 0.067

RABL3 (UniProt Q5HYI8)
inactive: nilotinib 0.049 | [1] -0.03 | dasatinib -0.077 | [2] -0.051 | [3] 0.01 | quisinostat -0.056 | tipifarnib 0.08 | [4] 0.084 | [5] -0.003 | [6] 0.267 | [7] 0.031 | vorinostat -0.126 | silmitasertib 0.445 | [8] -0.039 | entospletinib 0
